Test results reported in PubChem BioAssay (NCATS).
Values without a mark were called inactive. Results filed as inconclusive are left out. Calls of active or inactive are those of the source. Unless noted, calls come from the whole dose curve; as a rule, active = well fitted curve in either direction with a large enough effect (not every such curve was filed as active); inconclusive = small, poorly fitted or top-dose-only effect, or another doubt; inactive = flat fitted curve, though single readings scatter.

Key:
[1] = target: Lysosomal acid glucosylceramidase (Homo sapiens) (UniProt P04062); test: Glucocerebrosidase-p2 (AID 348; in the data active = potency below about 10 µM; note: potency is the fitted concentration of half-maximal effect); settings: purified GBA, blue fluorogenic substrate, 40 min
Sequence of Lysosomal acid glucosylceramidase (Homo sapiens) (P04062 whole entry, looked up): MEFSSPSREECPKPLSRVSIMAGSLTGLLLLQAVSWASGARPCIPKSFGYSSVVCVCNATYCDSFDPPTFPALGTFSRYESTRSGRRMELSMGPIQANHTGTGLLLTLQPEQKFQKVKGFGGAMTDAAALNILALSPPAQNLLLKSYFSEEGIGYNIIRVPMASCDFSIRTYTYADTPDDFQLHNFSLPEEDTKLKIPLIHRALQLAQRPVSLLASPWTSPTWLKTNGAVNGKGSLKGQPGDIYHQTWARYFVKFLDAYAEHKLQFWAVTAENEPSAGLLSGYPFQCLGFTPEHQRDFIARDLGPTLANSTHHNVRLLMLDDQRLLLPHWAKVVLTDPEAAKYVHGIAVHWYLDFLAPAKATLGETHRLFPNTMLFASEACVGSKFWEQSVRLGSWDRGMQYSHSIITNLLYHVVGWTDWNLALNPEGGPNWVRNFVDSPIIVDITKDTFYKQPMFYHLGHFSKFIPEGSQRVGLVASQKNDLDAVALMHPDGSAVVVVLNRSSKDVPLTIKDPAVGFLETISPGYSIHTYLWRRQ
Procedure, shortened: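 Compounds titrated from 0.6 nM upwards against 0.2 nM enzyme in pH 5.9 citric acid/KH2PO4, taurocholate, tween-20; blue fluorogenic substrate 80 uM, 40 min room temperature, stopped and read Ex 365/Em 440 for AC50.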

[2] = AP1 Signaling Pathway (AID 357); settings: ME-180 AP-1-bla reporter, EGF-induced, beta-lactamase ratio, 5 h; at 7.69 µM (top of the series) unless noted; note: % is set by controls: 0 for no effect and ±100 for the full control effect
Procedure, shortened: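 AP-1-bla ME-180 cells with beta-lactamase reporter under AP-1 response element, stimulated with EC50 EGF; compounds titrated, 5 hours at 37 degrees Celsius. CCF4 read at 460/530 nm ratio; positive and negative modulators judged by AC50.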

[3] = target: Cytochrome P450 1A2 (Homo sapiens) (UniProt P05177); test: p450-cyp1a2 (AID 410; calls by dose curve; note: potency is the fitted concentration of half-maximal effect;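 for activity change, negative = inhibition: -100% = full effect of reference inhibitor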); settings: recombinant CYP1A2, luciferin-ME demethylation, luminescence; series mostly up to 11.4 µM
Sequence of Cytochrome P450 1A2 (Homo sapiens) (P05177 whole entry, looked up): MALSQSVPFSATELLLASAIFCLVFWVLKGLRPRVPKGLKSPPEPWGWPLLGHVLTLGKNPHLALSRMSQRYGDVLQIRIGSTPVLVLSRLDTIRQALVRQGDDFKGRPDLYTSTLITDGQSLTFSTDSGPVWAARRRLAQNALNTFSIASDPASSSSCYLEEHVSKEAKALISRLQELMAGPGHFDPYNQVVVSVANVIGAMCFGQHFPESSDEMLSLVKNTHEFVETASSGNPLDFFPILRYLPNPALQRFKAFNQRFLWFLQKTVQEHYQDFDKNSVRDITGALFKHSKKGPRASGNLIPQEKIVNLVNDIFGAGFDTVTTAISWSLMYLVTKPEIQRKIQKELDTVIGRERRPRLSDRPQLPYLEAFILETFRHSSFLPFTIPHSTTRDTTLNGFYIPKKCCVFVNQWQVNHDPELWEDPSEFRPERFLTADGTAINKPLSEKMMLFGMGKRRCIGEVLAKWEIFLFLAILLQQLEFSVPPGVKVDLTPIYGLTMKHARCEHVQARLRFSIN
Procedure, shortened: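 Luminescent readout of luciferin formed from Luciferin-ME by human CYP1A2; data normalized against complete inhibition by 57 uM furafylline. Enzyme 20nM, substrate 100uM at Km, 100mM KPO4 buffer, 60 min reaction at room temperature.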

[4] = NFAT Signaling Pathway (AID 444); settings: Jurkat NFAT-bla M1, carbachol, beta-lactamase ratio, 5 h; at 7.69 µM (top of the series) unless noted;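 note: carbachol stimulus at about its EC50 of 1 µM final; % is set by controls: 0 for no effect and ±100 for the full control effect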
Procedure, shortened: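 Jurkat cells with NFAT-driven β-lactamase reporter and co-expressed M1 receptor, stimulated with carbachol (final 1 uM, ~EC50), compound titration, 5 h at 37 °C. CCF4 loaded 1 h at RT; 460/530 nm ratio gave %activity and AC50.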

[5] = Stat Signaling Pathway (AID 446); settings: ME-180 (cervical carcinoma) SIE beta-lactamase reporter, IL-6 stimulated, 5 h; at 7.69 µM (top of the series) unless noted;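 note: ME-180 cervical cancer cells given 40 pM IL-6 alongside compound; SIE-controlled beta-lactamase reporter measured as 460/530 nm FRET emission ratio; % is set by controls: 0 for no effect and ±100 for the full control effect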
Procedure, shortened: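 IL-6/STAT signaling read in ME-180 cells via an SIE beta-lactamase reporter. Stimulus was 40 pM IL-6 (its AC50) for 5 hrs, so both activation and inhibition register.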

[6] = target: Glucocorticoid receptor (Homo sapiens) (UniProt P04150); test: GR-GFP Redistribution (AID 450;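 active = compounds whose dose series gives a full or clear partial fitted curve of increased nuclear translocation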; note: potency is the fitted concentration of half-maximal effect); settings: U2OS GR-GFP nuclear translocation, laser cytometry, 2 h
Sequence of Glucocorticoid receptor (Homo sapiens) (P04150 whole entry, looked up, the tested form may be a part): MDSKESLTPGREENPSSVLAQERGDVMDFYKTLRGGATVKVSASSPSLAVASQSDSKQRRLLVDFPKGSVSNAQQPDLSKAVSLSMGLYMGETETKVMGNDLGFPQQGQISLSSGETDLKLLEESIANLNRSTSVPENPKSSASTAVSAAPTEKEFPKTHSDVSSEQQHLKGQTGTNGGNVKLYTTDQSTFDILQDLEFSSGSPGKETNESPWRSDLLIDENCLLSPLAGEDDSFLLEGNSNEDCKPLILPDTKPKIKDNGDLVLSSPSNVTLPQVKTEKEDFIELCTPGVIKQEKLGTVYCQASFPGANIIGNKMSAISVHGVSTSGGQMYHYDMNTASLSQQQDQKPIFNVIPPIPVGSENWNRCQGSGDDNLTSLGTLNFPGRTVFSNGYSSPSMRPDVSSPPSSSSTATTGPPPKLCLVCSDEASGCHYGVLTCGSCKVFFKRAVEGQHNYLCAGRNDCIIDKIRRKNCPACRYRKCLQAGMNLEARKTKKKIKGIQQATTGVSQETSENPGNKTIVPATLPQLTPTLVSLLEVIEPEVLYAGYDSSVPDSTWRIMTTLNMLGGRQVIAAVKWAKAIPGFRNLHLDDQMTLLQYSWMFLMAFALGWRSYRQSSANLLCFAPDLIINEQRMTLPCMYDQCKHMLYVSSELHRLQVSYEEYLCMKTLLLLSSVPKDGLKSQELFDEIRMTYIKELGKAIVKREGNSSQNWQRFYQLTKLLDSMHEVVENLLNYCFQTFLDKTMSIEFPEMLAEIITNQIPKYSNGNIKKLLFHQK

[7] = target: Glucocorticoid receptor (Homo sapiens) (UniProt P04150); test: GR-EFC Redistribution (AID 451; calls by dose curve; note: potency is the fitted concentration of half-maximal effect); settings: CHO-K1 GR-EFC translocation, beta-gal luminescence, 2 h
Procedure, shortened: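 CHO-K1 cells expressing nuclear EA and GR-ED fragments of b-gal; compounds titrated up to 46 uM final, 2 h at 37 C. GR nuclear translocation read as complemented b-gal luminescence after 1 h RT detection.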

[8] = target: Mitogen-activated protein kinase 10 (Mus musculus) (UniProt Q61831); test: JNK3 AlphaScreen Assay (AID 530); settings: JNK3 lysate, c-Jun phosphorylation; series mostly up to 11.4 µM;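 note: kinase came from lysate of stimulated human HepG2 cells; signal reports phosphorylation of biotinylated GST-cJun 1-79 at Ser73 with 10 µM ATP; % is set by controls: 0 for no effect and ±100 for the full control effect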
Procedure, shortened: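 Pre-activated (IL-1β/TNFα) JNK3 in HepG2 lysates phosphorylates biotin-GST-cJun(1-79), 10 uM ATP; anti-phospho-cJun(Ser73) AlphaScreen read at room temperature, pH 7.6 Tris buffer. Compounds pre-incubated 15 min as titrations.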

[9] = target: 3',5'-cyclic-AMP phosphodiesterase 4B (Homo sapiens) (UniProt Q07343); test: qHTS Assay for Inhibitors of PDE-IV (AID 607; active = well fitted activation curve with a large enough effect in the main read-out, with a control signal flat, not every such curve was filed as active; note: % of control where 0% means no effect); settings: HEK293 ACTOne CNG channel cells, membrane potential fluorescence; series mostly up to 22.9 µM
Sequence of 3',5'-cyclic-AMP phosphodiesterase 4B (Homo sapiens) (Q07343 whole entry, looked up): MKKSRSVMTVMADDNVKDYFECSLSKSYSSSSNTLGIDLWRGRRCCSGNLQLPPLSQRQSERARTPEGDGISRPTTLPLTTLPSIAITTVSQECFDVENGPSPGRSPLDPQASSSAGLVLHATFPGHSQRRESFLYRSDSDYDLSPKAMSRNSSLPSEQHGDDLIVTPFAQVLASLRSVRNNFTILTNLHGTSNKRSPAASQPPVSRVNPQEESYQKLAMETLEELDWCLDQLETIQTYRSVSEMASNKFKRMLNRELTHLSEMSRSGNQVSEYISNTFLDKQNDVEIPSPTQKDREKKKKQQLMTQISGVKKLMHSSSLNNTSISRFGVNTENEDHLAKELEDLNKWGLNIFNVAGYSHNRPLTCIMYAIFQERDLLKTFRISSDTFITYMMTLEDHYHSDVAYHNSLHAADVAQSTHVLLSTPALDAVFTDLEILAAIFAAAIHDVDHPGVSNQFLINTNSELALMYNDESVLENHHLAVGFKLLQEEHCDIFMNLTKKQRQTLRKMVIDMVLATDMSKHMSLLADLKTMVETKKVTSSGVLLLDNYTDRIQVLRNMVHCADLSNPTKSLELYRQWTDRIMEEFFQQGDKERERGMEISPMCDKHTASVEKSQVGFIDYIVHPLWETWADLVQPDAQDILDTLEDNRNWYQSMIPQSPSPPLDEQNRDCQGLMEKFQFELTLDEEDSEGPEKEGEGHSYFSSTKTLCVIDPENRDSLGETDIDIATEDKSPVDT
Procedure, shortened: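 Live HEK293 cells with a modified cyclic nucleotide-gated (CNG) channel report intracellular cAMP via membrane-potential dye fluorescence (ex 535/em 590 nm). Endogenous PDE-IV was targeted. Compounds were tested at up to 22.9 uM final; RO 20-1724 100 uM served as control.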

| Structure (SMILES) | Potency [1] | activity change, negative = inhibition [2] [%] | activity change, negative = inhibition [3] | activity change, negative = inhibition [4] [%] | activity, negative = inhibition [5] [%] | Potency [6] | Potency [7] [µM] | Potency [8] | Potency [9] | Potency [3] |
| --- | --- | --- | --- | --- | --- | --- | --- | --- | --- | --- |
| Nc1nc2c(c(=O)[nH]1)CN(c1ccc(S(N)(=O)=O)cc1)CN2 | > 11.4 µM | -2.56 | 8.8% [at 2.29 µM] | 12 | 1.71 | > 46 µM | > 9.22 | inactive | inactive | – |
| CC(C)[C@]1(Cl)CC[C@@H]2[C@]3(C)CCC[C@@](C)(C(=O)O)[C@H]3C[C@H](Cl)[C@@]2(Cl)[C@H]1Cl | > 11.4 µM | -2.07 | – | 0.923 | 0.27 | > 46 µM | > 9.22 | inactive | inactive | inactive |
| Cc1ccc(S(=O)(=O)Nc2ccccc2C(=O)c2ccc(C)c(C)c2)cc1 | > 11.4 µM | 5.46 | – | 2.8 | -2.64 | > 46 µM | > 9.22 | inactive | inactive | 0.631 µM (active) |
| O=C(O)/C=C(/C(=O)O)[C@]12CCN3CC4=CCO[C@@H]5CC(=O)N[C@@H]1[C@H]5[C@H]4C[C@H]32 | > 11.4 µM | 9.14 | -15% [at 2.29 µM] | -1.3 | -7.59 | > 46 µM | > 9.22 | inactive | inactive | – |
| Cc1nc2cccc([N+](=O)[O-])c2n1CCCN(C)C | > 11.4 µM | 11.7 | – | 12.7 | 9.88 | > 46 µM | > 9.22 | inactive | inactive | inactive |
| Oc1ccccc1CNCc1ccccc1O | > 11.4 µM | -4.9 | – | -12.2 | -8.46 | > 46 µM | > 9.22 | inactive | inactive | inactive |
| O=C(O)[C@H]1CC=CC[C@@H]1C(=O)Nc1cccc(O)c1 | > 11.4 µM | -4.95 | – | 9.88 | 1.44 | > 46 µM | > 9.22 | inactive | inactive | inactive |
| N#CCCn1c(=O)c(-c2ccccc2)nc2cnc(Oc3cccc(Cl)c3)nc21 | > 11.4 µM | -25.4 | – | -23.9 | -4.6 | > 9.22 µM | > 46 | inactive | inactive | 2.51 µM (active) |
| C/C(=N/Nc1nc(C)cc(=O)[nH]1)C(=O)O | > 11.4 µM | 1.69 | – | 1.78 | -0.204 | > 46 µM | > 9.22 | inactive | inactive | inactive |
| Cc1cc(N2CCN(C)CC2)n2nc(-c3ccc(Cl)cc3)nc2n1 | > 11.4 µM | -1.96 | – | 13.2 | 4.28 | > 46 µM | > 9.22 | inactive | inactive | inactive |
| O=S1(=O)N[C@H]2CC[C@@H]3NS(=O)(=O)N[C@H]4CC[C@H](N1)N4S(=O)(=O)N23 | > 11.4 µM | -14.2 | – | 23.9 | -2.8 | > 46 µM | > 9.22 | inactive | inactive | inactive |
| Cc1ccc(/C(C#N)=C/c2cccc([N+](=O)[O-])c2)cc1 | > 11.4 µM | 15.2 | – | -0.124 | 11.8 | > 46 µM | > 9.22 | inactive | inactive | 3.98 µM (active) |
| O=C1c2cc([N+](=O)[O-])ccc2-c2ccc3c4ccc5c6c(ccc(c7ccc1c2c73)c64)C(=O)c1cc([N+](=O)[O-])ccc1-5 | > 11.4 µM | 0.115 | – | 21.7 | 9.03 | > 46 µM | > 9.22 | inactive | inactive | 0.794 µM (active) |
| CC(C)(C)c1cc2c(O)c(c1)Cc1cc(C(C)(C)C)cc(c1O)Cc1cc(C(C)(C)C)cc(c1O)Cc1cc(C(C)(C)C)cc(c1O)Cc1cc(C(C)(C)C)cc(c1O)Cc1cc(C(C)(C)C)cc(c1O)Cc1cc(C(C)(C)C)cc(c1O)Cc1cc(C(C)(C)C)cc(c1O)C2 | > 11.4 µM | 6.61 | – | -14.8 | -5.63 | > 46 µM | > 9.22 | inactive | inactive | inactive |
| NS(=O)(=O)c1ccc(N=Nc2ccc[nH]c2=O)cc1 | 3.95 µM (active) | -1.61 | – | -25.2 | -6.14 | > 46 µM | > 9.22 | inactive | inactive | 0.501 µM (active) |
| O=C(Nc1ccc2oc(=O)c(C(=O)O)cc2c1)Oc1ccccc1 | > 11.4 µM | -4.82 | -15.3% [at 2.29 µM] | 9.87 | 1.95 | > 46 µM | > 9.22 | inactive | inactive | – |
| Cc1cc2nc([C@H](C)C(=O)c3ccc(Cl)cc3)c(=O)[nH]c2cc1C | > 11.4 µM | -1.07 | – | -5.22 | -18.7 | > 46 µM | > 9.22 | inactive | inactive | 0.501 µM (active) |
| Nc1cc(C(=O)O)[nH]c(=O)n1 | > 11.4 µM | 3.6 | – | 8.92 | 13.8 | > 46 µM | > 9.22 | inactive | inactive | inactive |
| O=C1C2C3C=CC(C2C(=O)N1CN1CCOCC1)C1C2C(=O)N(CN4CCOCC4)C(=O)C2C31 (stereo not given) | > 11.4 µM | 1.83 | – | 6.33 | 11.2 | > 46 µM | > 9.22 | inactive | inactive | inactive |
| COc1ccc(CN[C@H](C)C(=O)O)cc1 | > 11.4 µM | -9.23 | – | -12 | 2.1 | > 46 µM | > 9.22 | inactive | inactive | inactive |
| CCC(=O)Nc1ncnc2ncn(C(=O)CC)c12 | > 11.4 µM | 8.41 | – | 1.71 | 1.38 | > 46 µM | > 9.22 | inactive | inactive | inactive |
| C[C@@]12CC[C@@H]3[C@H](CCC4=CC(=O)CC[C@]43C)[C@@H]1CC[C@@H]2C(=O)COS(=O)(=O)c1ccc(Br)cc1 | > 11.4 µM | -0.601 | – | 19 | -0.203 | 0.793 µM (active) | > 9.22 | inactive | inactive | inactive |
| O=C(O)c1ccc(C(=O)c2ccccc2)c(C(=O)O)c1 | > 11.4 µM | 21.3 | 3.1% [at 2.29 µM] | 2.06 | 5.54 | > 46 µM | > 9.22 | inactive | inactive | – |
| CC(C)CN=C(N)N=C(N)N | > 11.4 µM | 6.14 | – | 11.1 | 1.4 | > 46 µM | > 9.22 | inactive | inactive | inactive |
| CN(C)CCOC(=O)c1ccc(N)cc1 | > 11.4 µM | 4.6 | – | -0.262 | -3.48 | > 46 µM | > 9.22 | inactive | inactive | inactive |
| Cc1ccc(-[n+]2cc(=O)o[nH]2)cc1 | > 11.4 µM | 4.74 | – | -24.7 | 12.6 | > 46 µM | > 9.22 | inactive | inactive | 3.98 µM (active) |
| O=C(O)c1cccc(SSc2cccc(C(=O)O)c2)c1 | > 11.4 µM | 0.262 | – | 17.5 | -14.5 | > 46 µM | > 9.22 | inactive | inactive | 5.01 µM (active) |
| NC(N)=Nc1ccc(-c2ccc(N=C(N)N)cc2)cc1 | > 11.4 µM | 1.56 | – | 4.39 | 0.358 | > 46 µM | > 9.22 | inactive | inactive | inactive |
| O=C(O)c1cc2c(cc1S(=O)(=O)O)[C@H]1[C@@H]([C@H]3[C@H]2[C@@]2(Cl)C(Cl)=C(Cl)[C@]3(Cl)C2(Cl)Cl)[C@]2(Cl)C(Cl)=C(Cl)[C@@]1(Cl)C2(Cl)Cl | > 11.4 µM | 5.22 | – | 0.12 | -4.58 | > 46 µM | > 9.22 | inactive | inactive | inactive |
| N#C[C@H]1CN[C@H](N)N[C@@H]1N | > 11.4 µM | 2.11 | -11.6% [at 2.29 µM] | 6.86 | 13.9 | > 46 µM | > 9.22 | inactive | inactive | – |
